Experimental data taken from PubChem BioAssay (NCI).
This is part of a sample that, as a whole, favours compounds with a hit. Of some 79,000 tested, about 15% had one in any assay. Values without a mark were called inactive. Active and inactive are the calls of the source. Cut-off read from the data, not from the text of the source: active = growth inhibition above about 70%; inactive = the rest.

Experiment: NCI Yeast Anticancer Drug Screen. Data for the mlh1 rad18 strain (AID 175)
Conditions: S. cerevisiae mlh1 rad18 strain growth inhibition, active compounds read high
Description: Growth inhibition of yeast strains with defined genetic alterations is measured as a screen for potential anti-cancer activity. Selected strains with alterations in DNA damage repair or cell cycle control were exposed to compounds and growth inhibition was measured relative to vehicle treated controls. The strain used in this assay is mlh1 rad18

[1] = at 5.0 µM (retest, dose inferred, filed as 0.5)
[2] = at 50.0 µM (retest, dose inferred, filed as 5.0)

Row | Compound | growth inhibition [1] | growth inhibition [2] | growth inhibition (at 50.0 µM)
1 | CCCCC(Oc1cc(C(C)(C)C)c(O)c(C(C)(C)C)c1)C(=O)O (configuration not stated) | 27% | 97% (active) | 98.9% (active)
2 | C[N+](C)(CCO)Cc1ccccc1 | -4% | 6% | 34%
3 | CC(=O)C(C(C)=O)C1C=CC=CC=C1 | -139% | 92% (active) | 96.9% (active)
4 | O=NN(CCCl)C(=O)NCCSSCCNC(=O)N(CCCl)N=O (tested in a mixture with another compound) | 73% (active) | 96% (active) | 72.1% (active)
5 | CCCCOc1ccc(NC(=S)Nc2ccc(OCCN(CC)CC)cc2)cc1 | 35% | 71% (active) | 79.2% (active)
6 | CC(C)(C)c1ccc(C(=O)C[n+]2ccc(Cl)c3ccc(Cl)cc32)cc1 | 1% | 99% (active) | 99.2% (active)
7 | CN(C)CCNC(=O)c1cccc2ccc(-c3ccc(-c4ccccc4)cc3)nc12 | 0% | 99% (active) | 99.4% (active)
8 | OC1c2cc(Cl)cc(Cl)c2OC2(N3CCCC3)CCCCC12 (configuration not stated) | 61% | 96% (active) | 73.6% (active)
9 | Nc1cc(=O)[nH]c(=S)[nH]1.[Pd] | 0% | -4% | 35.6%
10 | COC(=O)C1C2CC3c4[nH]c5cc(OC)c(Br)cc5c4CCN3CC2CC(OC(=O)c2cc(OC)c(OC)c(OC)c2)C1OC (configuration not stated) | -30% | 97% (active) | 86.6% (active)
11 | Cc1ccc(C)c(N2C/C(=N\NC(=O)CC#N)C(c3nc4ccccc4s3)C(=O)C2=O)c1 (configuration not stated) | 1% | 1% | 20.9%
12 | CC(/C=C1\CCC(CN(C)C)C1=O)c1cccc(Br)c1 (configuration not stated) | 7% | 98% (active) | 91.6% (active)
13 | O=Cc1ccc([N+](=O)[O-])o1 | 20% | 99% (active) | 99.5% (active)
14 | Nc1ccccc1Sc1ccc(C(F)(F)F)cc1[N+](=O)[O-] | -1% | 19% | 98.9% (active)
